For 40 compounds, cell count and fold fluorescence results are on record in PubChem BioAssay.

SMILES strings stand for the structures. Several values for one entry are separate records, joined by “and”; a condition that tells them apart may be missing. Equal values may be shown once. Activity calls are given as the source filed them. How the calls were made is not given here. Where a SMILES comes first, the peptide text is derived from it. The star is where a group is joined. Cbz = O=C(OCc1ccccc1)*; CH2F = FC*

One test in a line: sensitizers of A549 cells to miR-34 induction, primary screen, imaging, A549 dox-inducible miR-34, nuclei and caspase counts (AID 1347080). As to conditions: A549 miR-34 inducible, Hoechst nuclei count, 48 h; measured here: total cells without miR-34 induction.
As for `CC(C)c1cccc(O)c(=O)c1`, the cell count was determined as 2030.

As to `CCCCC/C=C\C\C=C/C=C/C=C/[C@@H](SCC(NC(C)=O)C(=O)O)[C@@H](O)CCCC(=O)O` (stereo not given in full), the cell count stood at 6080.

Turning to `CCOC(=O)C1OC1C(=O)NC(CC(C)C)C(=O)NCCC(C)C` (stereo not given), the cell count stood at 8930.

With `CCCCCCCCCC(=O)N[C@H](CN1CCOCC1)[C@H](O)c1ccccc1`, the cell count is 5620.

In the case of `O=Cc1c2[nH]c3ccccc3c2cc2[nH]c3ccccc3c12`, the cell count was found to be 5520.

Consider `CCCCCC(=O)/C=C/C=C\CCCCCCCC(=O)O`, for which the cell count was found to be 5650.

Turning to `CCCCCCCCCCCCCCCCOC[C@H](CO)OC`, the cell count was 5500.

Consider `CCCCC/C=C\C/C=C\CCCCCCCC(=O)NCC(=O)O`, for which the cell count was 6540.

As to `CCCCCCCCCCCCCCC[C@H](O)[C@H](N)CO`, the cell count was found to be 1170.

`CCCCCC1OC1C/C=C\C/C=C\C/C=C\CCCC(=O)O` (stereo not given): the cell count turned out to be 6560.

For the compound `CCCCC[C@H](O)/C=C/C=C\C/C=C\C/C=C\CCCC(=O)O`, the cell count came out at 5700.

Regarding `CCCCCCCCCCOCCC(=O)O`, the cell count was 5970.

As to `CCCCC[C@H](O)/C=C/C=C\CCCCCCCC(=O)O`, the cell count was determined as 6180.

On to `COCc1cc(O)c(O)c(O)c1-c1c(COC)cc(O)c(O)c1O`, for which the cell count is 3100.

For the compound `CCCCC/C=C\C/C=C\C/C=C\CC1OC1CCCC(=O)O` (stereo not given), the cell count is 6280.

Regarding `CCCCC/C=C\C/C=C\CCCCCCCC(N)=O`, the cell count was found to be 6320.

As for `O=C(O)c1cc(N(Cc2ccccc2O)Cc2cc(O)ccc2O)ccc1O`, the cell count was 5680.

Take `CC(=O)N[C@@H](CSC/C=C(\C)CCC=C(C)C)C(=O)O`: the cell count was determined as 6000.

As for `COCCCCCCCCCCCC(=O)O`, the cell count is 6020.

Turning to `NCCNS(=O)(=O)c1cccc2cnccc12`, the cell count was determined as 3260.

For `CC(C)[C@@H]1NC(=O)[C@H](Cc2ccccc2)NC(=O)[C@@H](CC(=O)O)NC(=O)CNC(=O)[C@H](CCCN=C(N)N)NC1=O`, the cell count is 1280.

For `N#CC(C#N)=C(N)/C(C#N)=C/c1ccc2[nH]ccc2c1`, the cell count is 5030.

Turning to `CCCCCCCCCCC/C=C\C/C=C\CCCC(=O)O`, the cell count was 5820.

Consider `CCCCC/C=C\C/C=C\CC1OC1C/C=C\CCCC(=O)O` (stereo not given), for which the cell count amounted to 5750.

Regarding `CCCCC[C@H](O)/C=C/C=C\C=C\C=C\[C@@H](O)[C@@H](O)CCCC(=O)O`, the cell count was found to be 6220.

As for `COC(=O)C[C@H](NC(=O)[C@H](C)NC(=O)[C@@H](NC(=O)OCc1ccccc1)C(C)C)C(=O)CF` (Cbz-Val-Ala-Asp(OMe)-CH2F), the cell count amounted to 6270.

For the compound `CCCCCCCCCCCCCC(=O)N[C@@H](C)[C@H](O)c1ccccc1`, the cell count amounted to 6200.

Regarding `CC(=O)OCOC(c1cc([N+](=O)[O-])ccc1Oc1ccc(Br)cc1)P(=O)(OCOC(C)=O)OCOC(C)=O` (stereo not given), the cell count worked out at 2450.

Turning to `CC(C)n1cnc2c(NCc3ccccc3)nc(NCCO)nc21`, the cell count amounted to 1780.

`CCCCCCCCCCCCCCCC(=O)N[C@H](CN1CCOCC1)[C@H](O)c1ccccc1`: the cell count stood at 5590.

For the compound `CCCCCCCCCCCCCCCC(=O)N[C@@H](COP(=O)(O)O)C(=O)O`, the cell count was determined as 5940.

With `CCCCC/C=C\C\C=C/C=C/C=C/[C@@H](SC[C@H](NC(=O)CC[C@H](N)C(=O)O)C(=O)NCC(=O)O)[C@@H](O)CCCC(=O)O`, the cell count was determined as 5930.

For the compound `COc1c(C=O)c(O)cc2c1C(=O)c1ccccc1C2=O`, the cell count stood at 3080.

Consider `N#Cc1c(-c2ccccc2)no[n+]1[O-]`, for which the cell count turned out to be 700.

As for `CC12C=CC(=O)C=C1CCC1C2=CCC2(C)C1CC[C@@H]2C(=O)CN1CCN(c2cc(N3CCCC3)nc(N3CCCC3)n2)CC1` (stereo not given in full), the cell count turned out to be 4470.

Consider `CCCCCCCCCCCCC/C=C/[C@@H](O)[C@H](CO)NC(=O)CCCCCCCCCCCCCCC`, for which the cell count is 5200.

As to `CC/C=C\C/C=C\C/C=C\CCCCCCCCCCCC(=O)O`, the cell count was determined as 6030.

As for `CCCCC/C=C\C/C=C\C/C=C\C/C=C\CCCC(=O)O[C@@H](CO)COCCCCCCCCCCCCCCCC`, the cell count turned out to be 5840.

Take `CCCCC[C@H](O)C/C=C1/C(=O)C=C[C@@H]1C/C=C\CCCC(=O)O`: the cell count was found to be 5980.

As to `CCCCC/C=C\CC(O)/C=C/c1cccc(CC(O)CCCCO)n1` (stereo not given), the cell count worked out at 5760.

A further test is described as follows: inhibitors of Cryptococcus chitosan production, flow cytometry, Cibacron Brilliant Red staining (AID 1347148).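 Further: compound exposure lasted three days at 37 degrees C.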 The note with it: Cryptococcus neoformans chitosan, stronger effect = lower value; at 10 µM unless noted. On the technique in general: A flow cytometer gives signals particle by particle.
On to `CC(C)c1cccc(O)c(=O)c1`, for which the fold fluorescence is 10.2 [at 304.5 µM] (inactive).

As for `CCCCC/C=C\C\C=C/C=C/C=C/[C@@H](SCC(NC(C)=O)C(=O)O)[C@@H](O)CCCC(=O)O` (stereo not given in full), the fold fluorescence is 4.05 [at 1 µM] (inactive).

`CCOC(=O)C1OC1C(=O)NC(CC(C)C)C(=O)NCCC(C)C` (stereo not given): the fold fluorescence is 5.77 [at 146 µM] (inactive).

Consider `CCCCCCCCCC(=O)N[C@H](CN1CCOCC1)[C@H](O)c1ccccc1`, for which the fold fluorescence was 3.25 (active).

Turning to `O=Cc1c2[nH]c3ccccc3c2cc2[nH]c3ccccc3c12`, the fold fluorescence was 4.2 (inactive).

With `CCCCCC(=O)/C=C/C=C\CCCCCCCC(=O)O`, the fold fluorescence was 4.25 [at 1 µM] (inactive).

As for `CCCCCCCCCCCCCCCCOC[C@H](CO)OC`, the fold fluorescence is 4.63 (inactive).

For the compound `CCCCC/C=C\C/C=C\CCCCCCCC(=O)NCC(=O)O`, the fold fluorescence was 3.7 (inactive).

Regarding `CCCCCCCCCCCCCCC[C@H](O)[C@H](N)CO`, the fold fluorescence was 8.12 (inactive).

As to `CCCCCC1OC1C/C=C\C/C=C\C/C=C\CCCC(=O)O` (stereo not given), the fold fluorescence is 5.49 [at 1 µM] (inactive).

As to `CCCCC[C@H](O)/C=C/C=C\C/C=C\C/C=C\CCCC(=O)O`, the fold fluorescence was 4.64 [at 1 µM] (inactive).

Take `CCCCCCCCCCOCCC(=O)O`: the fold fluorescence was 6.36 (inactive).

Take `CCCCC[C@H](O)/C=C/C=C\CCCCCCCC(=O)O`: the fold fluorescence is 6.42 [at 1 µM] (inactive).

Regarding `COCc1cc(O)c(O)c(O)c1-c1c(COC)cc(O)c(O)c1O`, the fold fluorescence is 5.4 [at 147.8 µM] (inactive).

As to `CCCCC/C=C\C/C=C\C/C=C\CC1OC1CCCC(=O)O` (stereo not given), the fold fluorescence was 4.93 [at 1 µM] (inactive).

Consider `CCCCC/C=C\C/C=C\CCCCCCCC(N)=O`, for which the fold fluorescence was 4.31 (inactive).

In the case of `O=C(O)c1cc(N(Cc2ccccc2O)Cc2cc(O)ccc2O)ccc1O`, the fold fluorescence is 4.34 [at 131.1 µM] (inactive).

Regarding `CC(=O)N[C@@H](CSC/C=C(\C)CCC=C(C)C)C(=O)O`, the fold fluorescence was 5.25 (inactive).

`COCCCCCCCCCCCC(=O)O`: the fold fluorescence was 7.84 (inactive).

Regarding `NCCNS(=O)(=O)c1cccc2cnccc12`, the fold fluorescence is 3.25 [at 154.2 µM] (inactive).

For the compound `CC(C)[C@@H]1NC(=O)[C@H](Cc2ccccc2)NC(=O)[C@@H](CC(=O)O)NC(=O)CNC(=O)[C@H](CCCN=C(N)N)NC1=O`, the fold fluorescence was 6.81 [at 87 µM] (inactive).

`N#CC(C#N)=C(N)/C(C#N)=C/c1ccc2[nH]ccc2c1`: the fold fluorescence was 3.69 [at 192.8 µM] (inactive).

In the case of `CCCCCCCCCCC/C=C\C/C=C\CCCC(=O)O`, the fold fluorescence was 4.42 (inactive).

On to `CCCCC/C=C\C/C=C\CC1OC1C/C=C\CCCC(=O)O` (stereo not given), for which the fold fluorescence was 5.26 [at 1 µM] (inactive).

On to `CCCCC[C@H](O)/C=C/C=C\C=C\C=C\[C@@H](O)[C@@H](O)CCCC(=O)O`, for which the fold fluorescence was 4.45 [at 1 µM] (inactive).

For the compound `COC(=O)C[C@H](NC(=O)[C@H](C)NC(=O)[C@@H](NC(=O)OCc1ccccc1)C(C)C)C(=O)CF` (Cbz-Val-Ala-Asp(OMe)-CH2F), the fold fluorescence was 3.45 [at 107 µM] (inactive).

With `CCCCCCCCCCCCCC(=O)N[C@@H](C)[C@H](O)c1ccccc1`, the fold fluorescence is 3.67 (inactive) and 4.53 (inactive).

Turning to `CC(=O)OCOC(c1cc([N+](=O)[O-])ccc1Oc1ccc(Br)cc1)P(=O)(OCOC(C)=O)OCOC(C)=O` (stereo not given), the fold fluorescence is 3.77 [at 80.6 µM] (inactive).

As to `CC(C)n1cnc2c(NCc3ccccc3)nc(NCCO)nc21`, the fold fluorescence is 3.89 [at 153.2 µM] (inactive).

As for `CCCCCCCCCCCCCCCC(=O)N[C@H](CN1CCOCC1)[C@H](O)c1ccccc1`, the fold fluorescence was 5.42 (inactive).

As for `CCCCCCCCCCCCCCCC(=O)N[C@@H](COP(=O)(O)O)C(=O)O`, the fold fluorescence is 4.28 (inactive).

Consider `CCCCC/C=C\C\C=C/C=C/C=C/[C@@H](SC[C@H](NC(=O)CC[C@H](N)C(=O)O)C(=O)NCC(=O)O)[C@@H](O)CCCC(=O)O`, for which the fold fluorescence is 3.59 [at 1 µM] (inactive).

In the case of `COc1c(C=O)c(O)cc2c1C(=O)c1ccccc1C2=O`, the fold fluorescence is 5.22 [at 177.1 µM] (inactive).

As for `N#Cc1c(-c2ccccc2)no[n+]1[O-]`, the fold fluorescence is 6.16 [at 267.2 µM] (inactive).

As for `CC12C=CC(=O)C=C1CCC1C2=CCC2(C)C1CC[C@@H]2C(=O)CN1CCN(c2cc(N3CCCC3)nc(N3CCCC3)n2)CC1` (stereo not given in full), the fold fluorescence is 7.93 [at 81.9 µM] (inactive).

`CCCCCCCCCCCCC/C=C/[C@@H](O)[C@H](CO)NC(=O)CCCCCCCCCCCCCCC`: the fold fluorescence is 6.35 (inactive).

On to `CC/C=C\C/C=C\C/C=C\CCCCCCCCCCCC(=O)O`, for which the fold fluorescence was 4.89 (inactive).

`CCCCC/C=C\C/C=C\C/C=C\C/C=C\CCCC(=O)O[C@@H](CO)COCCCCCCCCCCCCCCCC`: the fold fluorescence is 5.56 (inactive).

For `CCCCC[C@H](O)C/C=C1/C(=O)C=C[C@@H]1C/C=C\CCCC(=O)O`, the fold fluorescence is 4.79 (inactive).

Turning to `CCCCC/C=C\CC(O)/C=C/c1cccc(CC(O)CCCCO)n1` (stereo not given), the fold fluorescence was 3.69 [at 1 µM] (inactive).
